Pf growth 96h = Primary qHTS for delayed death inhibitors of the malarial parasite plastid, 96 hour incubation; P. falciparum luciferase reporter growth, 96 h; Potency, µM (series often up to 28.7 µM), without a hit: at the top dose activity change, negative = inhibition, actives largely listed as inhibitors; 6.9% of 320,000 active; AID 504834, 2011; further: potency means the concentration at half of the fitted maximal effect; on the % scale 0 is the no-effect control and ±100 the full control effect
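Infected RBCs, 2% Hct / 0.05% parasitemia final; luciferase-reporter P. falciparum; cpd 96 h, 37 C, 5% CO2; luciferase detection reagent; luminescence.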
Shiga toxin inh = A qHTS for Small Molecule Inhibitors of Shiga Toxin; Vero cells, Shiga toxin protein synthesis inhibition reporter; inhibition, % at 38.7 µM; 9.2% of 290,000 active; AID 2315, 2010; in the data active means inhibition mostly above about 28%, no sharp cut-off; inactive means mostly below about 43%; further: 0% is about no effect
Pf growth 48h = Primary qHTS for delayed death inhibitors of the malarial parasite plastid, 48 hour incubation; P. falciparum luciferase growth in erythrocytes, 48 h; Potency, µM (highest dose often 28.7 µM), for the others: top-dose activity change, negative = inhibition, actives largely listed as inhibitors; 5.9% of 310,000 active; AID 504832, 2011; further: potency means the concentration at half of the fitted maximal effect; on the % scale 0 is the no-effect control and ±100 the full control effect
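Growth was read as firefly luciferase luminescence after a 48 h, 37 C, 5% CO2 exposure of compounds to reporter-bearing P. falciparum cultures (0.1% parasitemia, 2% hematocrit final) in Albumax-supplemented RPMI 1640.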
Cycloheximide cs = Cycloheximide Counterscreen for Small Molecule Inhibitors of Shiga Toxin. cell reporter, cycloheximide protein synthesis inhibition counterscreen. AID 2314, 2010. 12% of 300,000 active. max response, %; in the data active means max response mostly above about 13%, no sharp cut-off; inactive means mostly below about 14%; further: read at 38.3 µM for the half of the compounds with a filed dose; 0% is about no effect
Numbers without * were called inactive; i = inactive; ? = inconclusive; · = no result shown; + = active, no number; [ ] = dose if it differs, or a comment. Only some compounds are listed: those with a hit (about 21% of all), similar ones and a draw of the others. Unless noted, the call rests on the fitted dose curve; in most records, active means well fitted inhibition curve with a large enough effect; inconclusive means small, poorly fitted or top-dose-only effect, or another doubt; inactive means no such curve, though single readings can be large or run the other way.

SMILES | Pf growth 96h | Shiga toxin inh | Pf growth 48h | Cycloheximide cs
Cc1c(-c2ccccc2)[n+](=O)c(-c2ccco2)c(C)n1[O-] | 5.22µM* | 47.3 | 2.2% | -2.2
CC(NC(=O)CNC(=O)c1cccc(Cl)c1)c1ccccc1 (stereo not drawn) | ? | 17.5 | 16.6% | 10.5
CC(Cc1ccccc1)NC(=O)/C=C/c1ccc([N+](=O)[O-])cc1 (stereo not drawn) | 1.3% | 15.9 | 1.1% | -3.5
c1cc(C2CCN(Cc3nc(-c4ccc5c(c4)OCO5)no3)CC2)ccn1 | ? | -11.7 | 13.7% | -2.0
Cc1ccc(C)c(CN2C(=O)c3ccccc3S(=O)c3ccc(C(=O)N4CCN(c5ccccn5)CC4)cc32)c1 (stereo not drawn) | ? | 1.3 | 11.7µM* | 10.1
COc1ccc(CN2CCNC(=O)C2CC(=O)NC2CCCC2)c(OC)c1 (stereo not drawn) | -11.2% | -5.1 | ? | -1.7
Cn1ccc(C(=O)Nc2ccc3c(c2)OCCO3)n1 | 75.3% | 71.4* | 11.6% | 48.9*
O=C(CSc1ccccc1)N1CCCC(N2CCN(c3ccccc3)CC2)C1 (stereo not drawn) | ? | -6.3 | 6.1% | 11.1
NS(=O)(=O)c1ccc(CCNc2nc(CN3CCCCC3)nc3sc4c(c23)CCC4)cc1 | 6.57µM* | -3.3 | 11.7µM* | -7.2
CN(c1cccc(NC(=O)c2cccc([N+](=O)[O-])c2)c1)S(C)(=O)=O | 39.3% | 35.4 | ? | 26.9*
O=C(Nc1ccc2c(c1)OCCO2)c1cccc2nc3ccccc3nc12 | ? | 14.0 | ? | 1.2
CCc1cc2c(SCC(=O)c3ccccc3)ncnc2s1 | ? | 73.4* | 92.2% | 45.5*
CC(=O)Nc1cccc(NC(=O)c2cc(-c3cccnc3)nc3ccc(Br)cc23)c1 | ? | -1.7 | 5.22µM* | 5.5
Cc1ccc(S(=O)(=O)N2CCN(C(=O)c3cc4c(C)nn(-c5ccccc5)c4s3)CC2)cc1 | ? | -0.3 | · | -4.9
COc1ccc(CNC(=O)CN(C(=O)CCC(=O)Nc2ccccn2)c2ccc3c(c2)OCO3)cc1 | -17.3% | 93.2 | -15.3% | 5.6
CN(Cc1ccccc1)C(=S)NC(=O)C1CCCCC1 | ? | 46.0 | 4.4% | 28.3*
O=C(CSc1ccccc1)Nc1nnc(C2CC2)s1 | -12.8% | 0.4 | 7.5% | -1.2
CCOc1ccc(C(=O)Nc2nc(C)c(C(=O)OC)s2)cc1 | 125.4% | 51.3* | 86.4% | 34.9*
O=C(O)c1cc(S(=O)(=O)Nc2ccc3c(c2)OCCO3)c(Cl)cc1Cl | ? | 137.3* | 84.1% | 73.1*
CCOC(=O)C1CCCN(c2ncnc3c2cnn3-c2cccc(C)c2)C1 (stereo not drawn) | ? | 118.3* | 151.9% | 40.9*
CN(C)CCCN(C(=O)c1ccc(C(=O)c2ccccc2)cc1)c1nc2cc3c(cc2s1)OCO3 | -20.1% | -26.9 | 11.7µM* | -12.3
O=C(NCc1cccnc1)C1CCN(S(=O)(=O)c2cc(Cl)ccc2Cl)CC1 | ? | -6.4 | 0.2% | -4.0
CC1(C(=O)Nc2ccccc2)Cc2ccccc2C(=O)O1 (stereo not drawn) | 9.28µM* | -2.3 | 0.6% | -3.3
C/C(=N\NC(=O)c1ccccc1O)C1C(=O)c2ccccc2C1=O | ? | 35.7 | · | 29.4*
O=C(Cc1ccc(Cl)cc1)OCc1nnc(-c2ccccc2)o1 | 13.1% | -9.1 | 14.1% | -1.4
SMILES | Pf growth 96h | Shiga toxin inh | Pf growth 48h | Cycloheximide cs
CC(C(=O)Nc1cc(C(F)(F)F)ccc1N1CCOCC1)N1C(=O)C2CC=CCC2C1=O (stereo not drawn) | · | -8.6 | -8.3% | -3.4
CN(c1ccccc1)c1nc2ccsc2c(=O)s1 | ? | 97.4* | 60.1% | 55.8*
Cc1onc(-c2ccccc2)c1NC(=O)Nc1ccc(OC(F)F)cc1 | 4.65µM* | 15.5 | 6.57µM* | 13.0
COc1cc(NC(=O)c2c(F)cccc2F)nc(OC)n1 | ? | 98.5* | 94.2% | 32.5*
Cc1cc2cc(CN(CCN3CCOCC3)C(=O)Nc3ccccc3F)c(=O)[nH]c2cc1C | · | -9.5 | 9.28µM* | -1.6
O=C(Nc1ccc(F)cc1)C(=O)C1C(=O)Nc2ccccc21 (stereo not drawn) | 32.9% | 55.2* | 21.4% | 14.0
O=C(O)CNC(=O)c1ccc(NC(=O)/C(=C/c2cccc([N+](=O)[O-])c2)NC(=O)c2ccco2)cc1 | -3.1% | -10.7 | -6.2% | 0.8
COc1ccc(N2C(=O)CSC2c2ccc([N+](=O)[O-])cc2)cc1 (stereo not drawn) | 5.22µM* | -4.2 | · | -2.6
Cc1cc(C)n2nc(C(=O)NC3CCCc4ccccc43)nc2n1 (stereo not drawn) | ? | -19.1 | -0.3% | -2.2
Cc1cc(C(=O)NC(C)c2ccc3c(c2)OCO3)cs1 (stereo not drawn) | · | -14.1 | 4.6% | 9.7
Cc1cc(C(=O)CSc2nncs2)c(C)n1Cc1ccco1 | 218.6% | 108.9* | 0.0% | 37.7*
Cc1ccc(-c2nn(CC(=O)NCc3ccccn3)c(=O)c3ccccc23)cc1S(=O)(=O)N(C)C | 1.9% | -4.4 | -21.0% | -3.0
O=C(Nc1ccc(Cc2ccncc2)cc1)c1cccs1 | 15.6% | 69.1* | 72.3% | 33.4*
NC(=S)Cc1nc(-c2ccccc2)cs1 | ? | -5.9 | ? | 6.4
Cc1cnc(C(=O)OC(C)C(=O)NC2CCCc3ccccc32)cn1 (stereo not drawn) | 20.5% | · | -23.0% | ·
CC(C)CNS(=O)(=O)c1ccc(CCC(=O)Nc2ccc3c(c2)OCCO3)cc1 | 226.3% | 9.2 | 11.7µM* | 5.5
COc1ccc(-c2c(C)c3ccc(OCC(C)=O)cc3oc2=O)cc1 | 12.1% | 109.9* | 228.8% | 48.8*
CCOC(=O)C1CCCN(C(=O)c2ccc3nc(-c4ccccc4)c(-c4ccccc4)nc3c2)C1 (stereo not drawn) | 13.1µM* | -6.7 | ? | 10.5
Cc1ccc(NC(=O)c2cc([N+](=O)[O-])ccc2NCc2cccnc2)cc1Cl | 2.08µM* | 72.2 | 5.86µM* | 4.6
C=CCOC(/C=C/c1ccccc1)C[Si](C)(C)C (stereo not drawn) | · | -1.2 | · | 13.5
COc1ccc(Cc2nnc(NC(=O)c3cccc([N+](=O)[O-])c3)s2)cc1 | 10.2% | 32.2 | 20.5% | 22.8*
CCCCOc1ccc(Br)cc1/C(C)=N/NC1=NCCN1 | -10.0% | -4.9 | 4.65µM* | -5.5
Cc1cc(C)c(C#N)c(SCC(=O)Nc2ccc3c(c2)OCO3)n1 | 132.5% | 28.1* | 99.0% | 26.0*
COc1cc(NS(=O)(=O)c2ccc(NC(=O)COc3ccc(C)cc3)cc2)nc(OC)n1 | 15.1% | 13.4 | ? | -2.0
O=C(c1ccc(-c2ccccc2)c(F)c1)C1CCCN(CCO)C1 (stereo not drawn) | 12.0% | 68.2 | ? | 14.6*
SMILES | Pf growth 96h | Shiga toxin inh | Pf growth 48h | Cycloheximide cs
O=C(CCn1nc(-c2ccc(Cl)cc2)c2ccccc2c1=O)NN1CCOCC1 | ? | 1.4 | ? | -0.9
COc1ccccc1Nc1nc(-c2cccc([N+](=O)[O-])c2)cs1 | -10.0% | 59.4 | 70.0% | 46.7*
COC(=O)Cc1ccc(NC(=S)N2CCCC(C)C2)cc1 (stereo not drawn) | 65.5% | 11.0 | 58.5% | 40.6*
CCc1ccc(NC(=O)c2ccccc2Br)cc1 | i | 61.0* | i | 34.6*
COc1ccc(/C=C2\C(=O)c3ccccc3OC2c2ccccc2)cc1 (stereo not drawn) | ? | 22.3 | ? | 9.1
C=CCN(CC=C)C(=S)NC(=O)c1ccc(-c2ccccc2)cc1 | 7.38µM* | -5.3 | · | 11.1
COCCCNCC(=O)Nc1ccc(OC(F)(F)F)cc1 | ? | -4.6 | 4.3% | -2.4
CCc1ccc(/C=C/C(=O)C2C(=O)c3ccccc3C2=O)cc1 | 0.928µM* | 54.2 | 0.928µM* | 11.7
O=C(CSc1nc2ccccc2c(=O)n1-c1ccc(F)cc1)NC1CCS(=O)(=O)C1 (stereo not drawn) | 2.9% | · | 29.3% | ·

High-throughput results: PubChem BioAssay, National Center for Advancing Translational Sciences (NCATS)
